Laboratory results reported in ChEMBL document CHEMBL3988442, “University of Dundee, Small-Polar-MMV Screening Library” (2021).

molecular target: T1, Aspartate--tRNA(Asp/Asn) ligase (Mycobacterium tuberculosis (strain ATCC 25618 / H37Rv)) (UniProt P9WFW3); experiment: Assay for Asp RNA synthetase-1 from Mycobacterium tuberculosis; type: functional; design: scale not given: direction of the effect not stated beside the values; details: 30 µM; further: in the data most compounds retested in dose-response had high values
T1 sequence (whole entry): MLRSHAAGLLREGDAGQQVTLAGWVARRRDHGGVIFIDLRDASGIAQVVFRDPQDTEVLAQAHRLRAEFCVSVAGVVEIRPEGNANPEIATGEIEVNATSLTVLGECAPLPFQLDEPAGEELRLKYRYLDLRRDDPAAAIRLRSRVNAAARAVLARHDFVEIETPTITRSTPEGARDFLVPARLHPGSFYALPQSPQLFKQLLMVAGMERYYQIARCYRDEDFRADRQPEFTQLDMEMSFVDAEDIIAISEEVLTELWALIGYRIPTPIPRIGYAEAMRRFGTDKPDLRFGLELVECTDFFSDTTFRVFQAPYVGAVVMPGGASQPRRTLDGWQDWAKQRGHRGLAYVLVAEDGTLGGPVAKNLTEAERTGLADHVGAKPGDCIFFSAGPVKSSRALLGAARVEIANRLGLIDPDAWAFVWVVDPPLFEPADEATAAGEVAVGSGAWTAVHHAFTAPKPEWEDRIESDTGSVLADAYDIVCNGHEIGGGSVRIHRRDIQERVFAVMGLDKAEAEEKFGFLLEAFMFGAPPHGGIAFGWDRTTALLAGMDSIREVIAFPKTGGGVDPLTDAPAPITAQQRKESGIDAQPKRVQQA

Compound	Percent Effect [%]
CN(Cc1ccccn1)C1COC2(CCN(Cc3nccs3)CC2)C1 (stereo unspecified)	-4.31
CN(Cc1ccco1)Cc1ccccc1CNC(=O)c1ccc[nH]1	0.725
Cc1cnn(C2CN(CC(=O)Nc3cccnc3)C2)c1	3.91
Cc1cc(C2CCCN(C(=O)c3c(C)noc3C)C2)n[nH]1 (stereo unspecified)	-1.62
N#Cc1cccc(S(=O)(=O)NC2CCN(Cc3ccccc3)C2=O)c1 (stereo unspecified)	-1.89
Cc1cc(F)ccc1S(=O)(=O)NCc1cccc(C(=O)N2CCCC2)c1	-1.3
Cc1ccc(C(=O)N2CCN(C(=O)Nc3ccccn3)CC2)o1	4.09
Cn1cc(NC(=O)Cn2c(CS(C)(=O)=O)nc3ccccc32)cn1	-0.299
CCc1ccc(C2CCCCCN2Cc2nc(CCOC)no2)o1 (stereo unspecified)	10.6
c1cc(CNCc2ccc3c(c2)CCO3)cc(N2CCOCC2)n1	-4.98
Cc1ccc(C(=O)N2CCN(CCCSCC#N)CC2)o1	3.17
CCN(C(=O)Nc1cccnc1OC)C1CC1	-1.21
CNC(=O)[C@@]12CCC3(CCN(C(C)=O)CC3)[C@@H]1CN(S(C)(=O)=O)C2	-0.917
CCN(c1ccc(C(=O)NCCCN2CCCC2)cc1)S(=O)(=O)CC	2.52
Cc1cc(C)n(CC(=O)N2CCC(c3nc(C)no3)CC2)n1	3.56
O=C(O)CC1CN(Cc2ccccc2)CCO1 (stereo unspecified)	-0.183
CS(=O)(=O)c1snnc1C1CCN(Cc2ccncc2)CC1	-6.42
CCN1CCC(c2nc3ccc(NC(C)C)cn3n2)CC1	2.52
CCCc1noc(CCC(=O)NC(C)c2nnc3n2CCCCC3)n1 (stereo unspecified)	-4.13
OCC1CCCN1c1cc(NCc2ccc(Cl)s2)ncn1 (stereo unspecified)	0.451
CN1C(=O)C(C)(C)COc2cc(NS(=O)(=O)c3ccccc3)ccc21	-5.61

molecular target: Shiga toxin 2 (Escherichia coli O157:H7) (UniProt P09385+P09386); experiment: E. coli 0.157:H7 Shiga Toxin SOP - stx2 screening assay; type: functional; design: scale not given: direction of the effect not stated beside the values; details: 30 µM

Compound	Percent Effect [%]
COc1ccc2c(c1)CC(NC(=O)NCc1cccs1)CO2 (stereo unspecified)	-8.88
COc1cccc(C(=O)NCCCN2CCc3ccccc3C2)c1OC	-9.33
Cn1cc(CN2C[C@@H]3COC[C@]3(COc3ccc(C#N)cn3)C2)cn1	-7.69
Cc1nn(C)c(C)c1C1CCCN1C(=O)CCCn1cccn1 (stereo unspecified)	10.6
O=C(NCC1CCOC1)N1CCN(Cc2ccc3c(c2)CCO3)CC1 (stereo unspecified)	28.1
CC(=O)N1CCCC1c1nccc(C)n1 (stereo unspecified)	0.898
NC(=O)C1CCN(C(=O)c2cccc(OCc3cscn3)c2)CC1	-35.2
COCCNC(=O)C(C)n1cc(Br)cn1 (stereo unspecified)	-44.4
NC(=O)C1CN(C(=O)Nc2ccccc2-c2cccs2)CCO1 (stereo unspecified)	-14.7
CN1CCN(C(=O)[C@@H]2CCO[C@@H]3CCN(c4ncccn4)C[C@@H]32)CC1	-16.6
CCC1=N[C@@]2(CC[C@@H]3CN(S(=O)(=O)CC(C)C)C[C@@H]32)C(=O)N1C	-1.16
CC(C(=O)Nc1ncccn1)N1CCCN(c2nccs2)CC1 (stereo unspecified)	-54.2
Cc1nc(CN2CCc3ncnc(-c4ccc(F)cc4)c3CC2)cs1	5.58
Cc1cc(CN(C)C2CCCN(Cc3noc(C4CC4)n3)C2)no1 (stereo unspecified)	28
CC(C)n1ccnc1CN1CCCN(C(=O)c2nccnc2N)CC1	-13.7
CNS(=O)(=O)c1ccc(CNC(=O)NCC2CCOC2)cc1 (stereo unspecified)	25.4
O=C(c1cc(F)ccc1F)C1CCN(C(=O)c2cccnc2O)CC1	27.8
CC(C)CNC(=O)[C@H]1CCS(=O)(=O)[C@@H]2CN(Cc3cccc(Cl)c3)C[C@H]12	-29.7
CCCc1n[nH]c(C2CN(CCn3cccn3)CCO2)n1 (stereo unspecified)	6.67
CN(Cc1ccccn1)C1COC2(CCN(Cc3nccs3)CC2)C1 (stereo unspecified)	-5.28

Compound	Percent Effect [%]
CN(Cc1ccco1)Cc1ccccc1CNC(=O)c1ccc[nH]1	26.7
Cc1cnn(C2CN(CC(=O)Nc3cccnc3)C2)c1	11
Cc1cc(C2CCCN(C(=O)c3c(C)noc3C)C2)n[nH]1 (stereo unspecified)	8.79
N#Cc1cccc(S(=O)(=O)NC2CCN(Cc3ccccc3)C2=O)c1 (stereo unspecified)	8.07
Cc1cc(F)ccc1S(=O)(=O)NCc1cccc(C(=O)N2CCCC2)c1	30.6
Cc1ccc(C(=O)N2CCN(C(=O)Nc3ccccn3)CC2)o1	10.3
Cn1cc(NC(=O)Cn2c(CS(C)(=O)=O)nc3ccccc32)cn1	1.48
CCc1ccc(C2CCCCCN2Cc2nc(CCOC)no2)o1 (stereo unspecified)	-30.6
c1cc(CNCc2ccc3c(c2)CCO3)cc(N2CCOCC2)n1	-32.6
Cc1ccc(C(=O)N2CCN(CCCSCC#N)CC2)o1	-67.1
CCN(C(=O)Nc1cccnc1OC)C1CC1	-24.9
CNC(=O)[C@@]12CCC3(CCN(C(C)=O)CC3)[C@@H]1CN(S(C)(=O)=O)C2	-15.9
CCN(c1ccc(C(=O)NCCCN2CCCC2)cc1)S(=O)(=O)CC	-46.4
Cc1cc(C)n(CC(=O)N2CCC(c3nc(C)no3)CC2)n1	3.16
O=C(O)CC1CN(Cc2ccccc2)CCO1 (stereo unspecified)	-5.59
CS(=O)(=O)c1snnc1C1CCN(Cc2ccncc2)CC1	0.0805
CCN1CCC(c2nc3ccc(NC(C)C)cn3n2)CC1	4.27
CCCc1noc(CCC(=O)NC(C)c2nnc3n2CCCCC3)n1 (stereo unspecified)	-15.1
OCC1CCCN1c1cc(NCc2ccc(Cl)s2)ncn1 (stereo unspecified)	-31.6
CN1C(=O)C(C)(C)COc2cc(NS(=O)(=O)c3ccccc3)ccc21	8.93
